M18AAP inhibitor – blocks P. falciparum M18 aspartyl aminopeptidase; recombinant PfM18AAP, H-Glu-NHMec fluorogenic cleavage; inhibition, % at 7.35 µM; 290,000 tested, 1.2% active; AID 1822;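 active = inhibition above the campaign mean inhibition over all tested compounds plus 3 SD, cut at about 28% in these data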
CTSL1 counter – blocks F. hepatica cathepsin L1 in PFM18AAP counter-screen; inhibition, % at 5.96 µM; 300,000 tested, 0.49% active; AID 1906; recombinant F. hepatica cathepsin L1, Z-Leu-Arg-MCA fluorescence;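 active = inhibition above the mean of all tested compounds plus 3 SD, set per screening campaign, cut at about 17% in these data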
Calb FLC – C. albicans growth modulation with fluconazole | C. albicans CaCi-2 (fluconazole-resistant clinical isolate) + fluconazole, Alamar Blue growth, 48 h | growth inhibition, % (no concentration beside the values) | 300,000 tested, 0.57% active | AID 1979;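 active = growth inhibition above about 58% in most replicates, limit read from the data, passing the limit was not always enough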;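 note: all wells also contain fluconazole at 8 µg/ml as a sub-toxic cotreatment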
Rin1 Abl inh – human Rin1-Abl interaction inhibition | P00519+Q13671 | TR-FRET Rin1/Abl binding, biochemical | inhibition, % at 7.35 µM | 360,000 tested, 0.4% active; in the data active = inhibition above about 5%, passing the limit was not always enough
Rin1 Abl conf – confirmation of inhibitors of human Rin1-Abl interaction; shares compounds with Rin1 Abl inh; TR-FRET Rin1-Abl binding, purified proteins; inhibition, % at 7.35 µM; 1,300 tested, 49% active; AID 602124; in the data active = inhibition above about 6.5%
GFP quench-1 – counter-screen for Rin1-Abl inhibitors: GFP fluorescence quenchers; shares compounds with Rin1 Abl inh; inhibitors/quenchers counterscreen; inhibition, % at 6.75 µM; 1,300 tested, 8.5% active; in the data active = inhibition above about 6.5%;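 note: ABL1-eGFP fusion protein alone without its partner RIN1-SBP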
GFP quench dose – quenches GFP in dose response, Rin1-Abl counter-screen | 230 tested, under 10 active | GFP fluorescence interference/quenching counterscreen | IC50, µM | shares compounds with Rin1 Abl inh;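 note: ABL1-eGFP fusion protein alone without its RIN1 binding partner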
GFP quench-2 – quenches GFP fluorescence in Rin1-Abl counterscreen; shares compounds with Rin1 Abl inh; GFP fluorescence quenching counterscreen, biochemical; IC50, µM; 25 tested, under 10 active
Hits are given with their value; - = inactive; ? = inconclusive; . = not tested or not shown. The list is not random: actives were taken first. Their share in the collection is about 2.1%. Unless noted, the rule behind the calls is not given here.

SMILES | M18AAP inhibitor | CTSL1 counter | Calb FLC | Rin1 Abl inh | Rin1 Abl conf | GFP quench-1 | others
COC(=O)CN(C#N)c1nc(C)cc(C)n1 | - | - | - | - | . | .
COc1ccccc1N=Nc1ccc(O)c2ncccc12 | - | - | 97.2 | 8.7 | - | 12.3
CCCc1c(O)nc(SCCN(CC)CC)[nH]c1=O | - | - | - | 7.6 | - | -
COCC(=O)OC1CCn2c1nc1c2C(=O)C(C)=C(NC(C)=O)C1=O (centres undefined) | . | . | . | 17.8 | 16.5 | -
COc1ccc(-n2nnc3c(=O)n(CC(=O)N4CCCC4)cnc32)cc1 | - | - | - | 5.0 | - | -
CC1CC(C)CN(S(=O)(=O)c2ccc(NC(=O)C3CSC4(C)CCC(=O)N34)cc2)C1 (centres undefined) | . | - | - | - | . | .
CCOC(=O)C1CCCN(Cc2ccccc2C)C1 (centres undefined) | - | - | - | - | . | .
COc1ccc2nc(NC3=NC(C(=O)Nc4ccc(C)cc4)CC(=O)N3)nc(C)c2c1 (centres undefined) | - | - | - | . | . | .
CC(C)(C)OC(=O)C[C@@H]1C/C=C\C[C@@H](CC(=O)N(CCO)Cc2ccccc2)C(=O)NC[C@H](c2ccccc2)OC1=O | . | . | . | - | . | .
Cc1nc(Nc2cccc(O)c2)c2c3c(sc2n1)CCC3 | - | - | - | 46 | 45 | - | GFP quench dose=-
O=C(Nc1nnc(SCc2cccnc2)s1)C1CC(=O)N(c2ccccc2)C1 (centres undefined) | - | - | - | - | . | .
COCCn1nnnc1C(CC(C)C)N1CCN(c2nc3ccccc3s2)CC1 (centres undefined) | - | - | - | 9.3 | - | -
Cn1c(=O)c([N+](=O)[O-])c(-n2cnc3ccccc32)c2ccccc21 | - | - | - | - | . | .
O=C1CC(c2ccccc2)Cc2nc3nc(C(F)(F)F)nn3cc21 (centres undefined) | - | - | - | - | . | .
Fc1cccc(Cl)c1CNCCCSc1ncccn1 | - | - | - | 6.9 | - | -
COc1ccc(CNC(=O)C2(C)Cc3c(-c4cccc(C(N)=O)c4)ccnc3O2)cc1OC (centres undefined) | . | . | . | 11 | 7.2 | -
COc1cccc(CSc2nnc(CSc3nc4nc(C)cc(C)n4n3)s2)c1 | - | - | - | 27.9 | 39.2 | - | GFP quench dose=-;GFP quench-2=-
O=C(C1CCC(C(=O)N2CCCCC2)CC1)N1CCCCC1 (centres undefined) | - | - | - | 6.2 | - | -
CN(C)S(=O)(=O)c1ccc(S(=O)(=O)N2CCCC(C(=O)NC3CCCC3)C2)cc1 (centres undefined) | - | - | - | - | . | .
Cc1ccc(C(=O)NC2(O)C(=O)c3ccccc3C2=O)cc1C | - | 58.3 | - | 11.7 | 15.9 | -
Oc1c(Cl)cc(Cl)c2cccnc12 | - | . | ? | - | . | .
COc1ccc(C2c3[nH]c4ccccc4c3C[C@H]3C(=O)N(C4CCN(Cc5ccccc5)CC4)CC(=O)N23)cc1OC (some centres undefined) | - | - | - | 10.3 | 8.2 | -
CCN(CC)CCNC(=O)c1ccc(NC(=O)C2CCN(c3ncnc4sc(C)c(C)c34)CC2)cc1 | - | - | - | 10.4 | - | -
COc1ccc2ncc(S(=O)(=O)c3ccccc3)c(N3CCC4(CC3)OCCO4)c2c1 | - | - | - | 8.2 | - | -
C#CCOC(=O)CCCC(=O)NCCCCCCCC | - | - | 109 | 6.6 | - | -
SMILES | M18AAP inhibitor | CTSL1 counter | Calb FLC | Rin1 Abl inh | Rin1 Abl conf | GFP quench-1 | others
CC(=O)c1cccc(NC(=O)C2(C)Cc3c(-c4cccc(C(N)=O)c4)ccnc3O2)c1 (centres undefined) | . | . | . | 8.2 | 12 | -
CC(=O)c1ccc(N(C(=O)c2csnn2)C(C(=O)NC2CCCC2)c2ccccc2)cc1 (centres undefined) | - | - | - | 10.6 | - | -
CCc1ccc(NC(=O)Cn2c(=O)oc3cc(S(=O)(=O)N4CCOCC4)ccc32)cc1 | - | - | - | 8.1 | - | -
CC1CCN(c2ccc(C=O)o2)CC1 | - | - | - | - | . | .
Cc1c(C(=O)NCC(c2ccco2)N(C)C)oc2c(Cl)cccc12 (centres undefined) | . | - | . | 38.9 | 46.8 | - | GFP quench dose=-;GFP quench-2=-
CC1CC(C)CN(C(C(=O)NC2CCCCC2)c2ccnc3ccccc23)C1 (centres undefined) | . | . | . | - | . | .
Cn1cc(S(=O)(=O)N2CCOCC2)cc1C(=O)NCCc1ccccc1 | - | - | - | - | . | .
Cc1nn2c(=S)[nH]nc2[nH]c1=O | - | - | - | - | . | .
CN(C)CCNc1ncnc2c1sc1nc(N3CCOCC3)c3c(c12)CC(C)(C)SC3 | - | - | - | 27 | 26 | - | GFP quench dose=-

Screens from PubChem.
